Source: the supplement of paper PMC10412459
Structures can show the parent of a compound that is named as a salt.

Test system: K562 SF3B1 K700E vs K562 SF3B1 WT
Assay: surviving fraction ratio K562 SF3B1 K700E / K562 SF3B1 WT (each relative to DMSO); higher = less selective killing of SF3B1 K700E cells
Settings: 5 days
Summary of the method: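 In 384-well plates holding 250 cells per well, isogenic K562 cells bearing an engineered mutant allele and matched wild-type cells received compounds from an in-house 80-compound library 24 h after seeding. Doses were 0.5, 1, 5, 10, 50, 100, 500 and 1,000 nM, with 5 d of continuous culture. Surviving fractions were taken from CellTiter-Glo readings and normalised to DMSO. The value reported is the mutant-over-wild-type ratio of these fractions.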

## COc1cc2c(Oc3ccc(NC(=O)C4(C(=O)Nc5ccc(F)cc5)CC4)cc3F)ccnc2cc1OCCCN1CCOCC1 [Foretinib]
0.5nM
  surviving fraction ratio K562 SF3B1 K700E / K562 SF3B1 WT: 0.742
1nM
  surviving fraction ratio K562 SF3B1 K700E / K562 SF3B1 WT: 0.75
5nM
  surviving fraction ratio K562 SF3B1 K700E / K562 SF3B1 WT: 0.797
10nM
  surviving fraction ratio K562 SF3B1 K700E / K562 SF3B1 WT: 0.729
50nM
  surviving fraction ratio K562 SF3B1 K700E / K562 SF3B1 WT: 0.775
100nM
  surviving fraction ratio K562 SF3B1 K700E / K562 SF3B1 WT: 0.561
500nM
  surviving fraction ratio K562 SF3B1 K700E / K562 SF3B1 WT: 1.02
1000nM
  surviving fraction ratio K562 SF3B1 K700E / K562 SF3B1 WT: 0.913

## CCCCCCCCCCCCCCCC(=O)Nc1ccn([C@@H]2O[C@H](CO)[C@@H](O)[C@@H]2C#N)c(=O)n1 [sapacitabine]
1nM
  surviving fraction ratio K562 SF3B1 K700E / K562 SF3B1 WT: 0.911
10nM
  surviving fraction ratio K562 SF3B1 K700E / K562 SF3B1 WT: 1.11
100nM
  surviving fraction ratio K562 SF3B1 K700E / K562 SF3B1 WT: 0.745
1000nM
  surviving fraction ratio K562 SF3B1 K700E / K562 SF3B1 WT: 1.78

## Nc1ccn([C@@H]2O[C@H](CO)[C@@H](O)C2(F)F)c(=O)n1 [gemcitabine.HCl]
0.5nM
  surviving fraction ratio K562 SF3B1 K700E / K562 SF3B1 WT: 0.839
1nM
  surviving fraction ratio K562 SF3B1 K700E / K562 SF3B1 WT: 0.772
5nM
  surviving fraction ratio K562 SF3B1 K700E / K562 SF3B1 WT: 0.465
10nM
  surviving fraction ratio K562 SF3B1 K700E / K562 SF3B1 WT: 0.491
50nM
  surviving fraction ratio K562 SF3B1 K700E / K562 SF3B1 WT: 0.901
100nM
  surviving fraction ratio K562 SF3B1 K700E / K562 SF3B1 WT: 1.16
500nM
  surviving fraction ratio K562 SF3B1 K700E / K562 SF3B1 WT: 1.1
1000nM
  surviving fraction ratio K562 SF3B1 K700E / K562 SF3B1 WT: 1.16

## NC1(c2ccc(-c3nc4ccn5c(=O)[nH]nc5c4cc3-c3ccccc3)cc2)CCC1
0.5nM
  surviving fraction ratio K562 SF3B1 K700E / K562 SF3B1 WT: 0.882
1nM
  surviving fraction ratio K562 SF3B1 K700E / K562 SF3B1 WT: 0.849
5nM
  surviving fraction ratio K562 SF3B1 K700E / K562 SF3B1 WT: 0.841
10nM
  surviving fraction ratio K562 SF3B1 K700E / K562 SF3B1 WT: 0.686
50nM
  surviving fraction ratio K562 SF3B1 K700E / K562 SF3B1 WT: 0.61
100nM
  surviving fraction ratio K562 SF3B1 K700E / K562 SF3B1 WT: 0.706
500nM
  surviving fraction ratio K562 SF3B1 K700E / K562 SF3B1 WT: 0.654
1000nM
  surviving fraction ratio K562 SF3B1 K700E / K562 SF3B1 WT: 0.626

## NS(=O)(=O)OC[C@@H]1C[C@@H](n2ccc3c(N[C@H]4CCc5ccccc54)ncnc32)C[C@@H]1O
0.5nM
  surviving fraction ratio K562 SF3B1 K700E / K562 SF3B1 WT: 0.743
1nM
  surviving fraction ratio K562 SF3B1 K700E / K562 SF3B1 WT: 0.708
5nM
  surviving fraction ratio K562 SF3B1 K700E / K562 SF3B1 WT: 0.772
10nM
  surviving fraction ratio K562 SF3B1 K700E / K562 SF3B1 WT: 0.687
50nM
  surviving fraction ratio K562 SF3B1 K700E / K562 SF3B1 WT: 0.74
100nM
  surviving fraction ratio K562 SF3B1 K700E / K562 SF3B1 WT: 1.51
500nM
  surviving fraction ratio K562 SF3B1 K700E / K562 SF3B1 WT: 1.22
1000nM
  surviving fraction ratio K562 SF3B1 K700E / K562 SF3B1 WT: 1.07

## O=C(NOCC1CC1)c1ccc(F)c(F)c1Nc1ccc(I)cc1Cl
0.5nM
  surviving fraction ratio K562 SF3B1 K700E / K562 SF3B1 WT: 1.29
1nM
  surviving fraction ratio K562 SF3B1 K700E / K562 SF3B1 WT: 0.978
5nM
  surviving fraction ratio K562 SF3B1 K700E / K562 SF3B1 WT: 1.08
10nM
  surviving fraction ratio K562 SF3B1 K700E / K562 SF3B1 WT: 0.818
50nM
  surviving fraction ratio K562 SF3B1 K700E / K562 SF3B1 WT: 1.3
100nM
  surviving fraction ratio K562 SF3B1 K700E / K562 SF3B1 WT: 0.822
500nM
  surviving fraction ratio K562 SF3B1 K700E / K562 SF3B1 WT: 0.921
1000nM
  surviving fraction ratio K562 SF3B1 K700E / K562 SF3B1 WT: 0.944

## Cn1cc(C2=Nc3cc(NC(=O)C(N)C4CCCCC4)cc4c3C2=CNNC4=O)cn1 (stereo not given)
0.5nM
  surviving fraction ratio K562 SF3B1 K700E / K562 SF3B1 WT: 0.884
1nM
  surviving fraction ratio K562 SF3B1 K700E / K562 SF3B1 WT: 0.979
5nM
  surviving fraction ratio K562 SF3B1 K700E / K562 SF3B1 WT: 0.826
10nM
  surviving fraction ratio K562 SF3B1 K700E / K562 SF3B1 WT: 0.834
50nM
  surviving fraction ratio K562 SF3B1 K700E / K562 SF3B1 WT: 0.992
100nM
  surviving fraction ratio K562 SF3B1 K700E / K562 SF3B1 WT: 0.621
500nM
  surviving fraction ratio K562 SF3B1 K700E / K562 SF3B1 WT: 0.815
1000nM
  surviving fraction ratio K562 SF3B1 K700E / K562 SF3B1 WT: 1.88

## C[C@H](CN(C)C)Oc1nc(Nc2cc3cccc(Cl)c3cn2)cnc1C#N
0.5nM
  surviving fraction ratio K562 SF3B1 K700E / K562 SF3B1 WT: 0.863
1nM
  surviving fraction ratio K562 SF3B1 K700E / K562 SF3B1 WT: 0.781
5nM
  surviving fraction ratio K562 SF3B1 K700E / K562 SF3B1 WT: 0.786
10nM
  surviving fraction ratio K562 SF3B1 K700E / K562 SF3B1 WT: 0.781
50nM
  surviving fraction ratio K562 SF3B1 K700E / K562 SF3B1 WT: 0.826
100nM
  surviving fraction ratio K562 SF3B1 K700E / K562 SF3B1 WT: 0.784
500nM
  surviving fraction ratio K562 SF3B1 K700E / K562 SF3B1 WT: 0.497
1000nM
  surviving fraction ratio K562 SF3B1 K700E / K562 SF3B1 WT: 0.442

## C=CCNC1=C2C[C@@H](C)C[C@H](OC)[C@H](O)[C@@H](C)/C=C(\C)[C@H](OC(N)=O)[C@@H](OC)/C=C\C=C(/C)C(=O)NC(=CC1=O)C2=O
0.5nM
  surviving fraction ratio K562 SF3B1 K700E / K562 SF3B1 WT: 1.01
1nM
  surviving fraction ratio K562 SF3B1 K700E / K562 SF3B1 WT: 0.993
5nM
  surviving fraction ratio K562 SF3B1 K700E / K562 SF3B1 WT: 0.811
10nM
  surviving fraction ratio K562 SF3B1 K700E / K562 SF3B1 WT: 0.776
50nM
  surviving fraction ratio K562 SF3B1 K700E / K562 SF3B1 WT: 0.41
100nM
  surviving fraction ratio K562 SF3B1 K700E / K562 SF3B1 WT: 1.81
500nM
  surviving fraction ratio K562 SF3B1 K700E / K562 SF3B1 WT: 1.31
1000nM
  surviving fraction ratio K562 SF3B1 K700E / K562 SF3B1 WT: 1.24

## C#Cc1cccc(Nc2ncnc3cc(OCCOC)c(OCCOC)cc23)c1 [erlotinib]
0.5nM
  surviving fraction ratio K562 SF3B1 K700E / K562 SF3B1 WT: 0.882
1nM
  surviving fraction ratio K562 SF3B1 K700E / K562 SF3B1 WT: 0.743
5nM
  surviving fraction ratio K562 SF3B1 K700E / K562 SF3B1 WT: 0.852
10nM
  surviving fraction ratio K562 SF3B1 K700E / K562 SF3B1 WT: 0.843
50nM
  surviving fraction ratio K562 SF3B1 K700E / K562 SF3B1 WT: 0.692
100nM
  surviving fraction ratio K562 SF3B1 K700E / K562 SF3B1 WT: 0.788
500nM
  surviving fraction ratio K562 SF3B1 K700E / K562 SF3B1 WT: 0.811
1000nM
  surviving fraction ratio K562 SF3B1 K700E / K562 SF3B1 WT: 0.712

## CC(=O)c1c(C)c2cnc(Nc3ccc(N4CCNCC4)cn3)nc2n(C2CCCC2)c1=O
0.5nM
  surviving fraction ratio K562 SF3B1 K700E / K562 SF3B1 WT: 0.861
1nM
  surviving fraction ratio K562 SF3B1 K700E / K562 SF3B1 WT: 0.89
5nM
  surviving fraction ratio K562 SF3B1 K700E / K562 SF3B1 WT: 0.743
10nM
  surviving fraction ratio K562 SF3B1 K700E / K562 SF3B1 WT: 0.796
50nM
  surviving fraction ratio K562 SF3B1 K700E / K562 SF3B1 WT: 0.826
100nM
  surviving fraction ratio K562 SF3B1 K700E / K562 SF3B1 WT: 0.882
500nM
  surviving fraction ratio K562 SF3B1 K700E / K562 SF3B1 WT: 0.849
1000nM
  surviving fraction ratio K562 SF3B1 K700E / K562 SF3B1 WT: 0.864

## O=C(O)C1(C(=O)O)CCC1.[NH2-].[NH2-].[Pt+2] [carboplatin]
0.5nM
  surviving fraction ratio K562 SF3B1 K700E / K562 SF3B1 WT: 0.765
1nM
  surviving fraction ratio K562 SF3B1 K700E / K562 SF3B1 WT: 0.799
5nM
  surviving fraction ratio K562 SF3B1 K700E / K562 SF3B1 WT: 0.905
10nM
  surviving fraction ratio K562 SF3B1 K700E / K562 SF3B1 WT: 0.829
50nM
  surviving fraction ratio K562 SF3B1 K700E / K562 SF3B1 WT: 0.917
100nM
  surviving fraction ratio K562 SF3B1 K700E / K562 SF3B1 WT: 0.764
500nM
  surviving fraction ratio K562 SF3B1 K700E / K562 SF3B1 WT: 0.917
1000nM
  surviving fraction ratio K562 SF3B1 K700E / K562 SF3B1 WT: 0.762

## CCC1=C[C@@H]2CN(C1)Cc1c([nH]c3ccccc13)[C@@](C(=O)OC)(c1cc3c(cc1OC)N(C)[C@H]1[C@@](O)(C(=O)OC)[C@H](OC(C)=O)[C@]4(CC)C=CCN5CC[C@]31[C@@H]54)C2 [vinorelbine]
0.5nM
  surviving fraction ratio K562 SF3B1 K700E / K562 SF3B1 WT: 1.02
1nM
  surviving fraction ratio K562 SF3B1 K700E / K562 SF3B1 WT: 0.921
5nM
  surviving fraction ratio K562 SF3B1 K700E / K562 SF3B1 WT: 0.475
10nM
  surviving fraction ratio K562 SF3B1 K700E / K562 SF3B1 WT: 0.385
50nM
  surviving fraction ratio K562 SF3B1 K700E / K562 SF3B1 WT: 1.53
100nM
  surviving fraction ratio K562 SF3B1 K700E / K562 SF3B1 WT: 1.9
500nM
  surviving fraction ratio K562 SF3B1 K700E / K562 SF3B1 WT: 1.97
1000nM
  surviving fraction ratio K562 SF3B1 K700E / K562 SF3B1 WT: 1.89
